Measured values as given in PubChem BioAssay.
For some assays here: Results with a measured potency or affinity are listed apart. Active and inactive are the calls of the source.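 How the source made its calls, unless noted: active means compound raising the membrane signal above positive-control mean plus 3 SD in both repeats, and a primary screen hit; inactive means the rest.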

How the values were obtained:
[1] = test system: TRPC4 beta (transient receptor potential cation channel C4), mouse; assay: TRPC4 cation channel opening, retest – cell-based, Fluo4 calcium, HEK293 TRPC4beta/mu-opioid, duplicates, 10 µM, confirmation (AID 2426;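 active means fluorescence ratio normalized to control raised more than 50% in primary screen plus both repeat runs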); conditions: Fluo4 calcium fluorescence, at 10 µM; hits give high values
[2] = test system: transient receptor potential cation channel C4 beta (TRPC4), mouse; assay: TRPC4 cation channel opening, second retest – cell-based, second round, Fluo4, HEK293 TRPC4beta/mu-opioid, 1 µM, confirmation (AID 2461;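 active means primary screen active and over 50% activation in each of two duplicate runs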); conditions: Fluo4 calcium fluorescence, at 1 µM; hits give high values
[3] = test system: TRPC4 (transient receptor potential cation channel C4 beta), mouse; assay: potentiation of DAMGO EC20 TRPC4 response – cell-based, second round, Fluo-4, HEK293 TRPC4beta/mu-opioid, 1 µM, confirmation (AID 2554;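 active means primary screen hit whose fluorescence ratio, in both repeats, exceeds the weak agonist control mean by 3 SD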); conditions: DAMGO EC20, Fluo-4 calcium flux, at 1 µM; hits give high values
[4] = test system: TRPC4 beta (transient receptor potential cation channel C4), mouse; assay: potentiation of DAMGO EC20 TRPC4 response – cell-based, Fluo-4, HEK293 TRPC4beta/mu-opioid, confirmation (AID 2555;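 active means primary screen hit whose calcium fluorescence ratio, in both repeats, exceeds the weak agonist control mean by 3 SD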); conditions: DAMGO EC20, Fluo-4 calcium flux, at 10 µM; hits give high values
[5] = target: Short transient receptor potential channel 4 (Mus musculus) (UniProt Q9QUQ5); assay: blockers of DAMGO-evoked TRPC4 calcium flux – cell-based, Fluo4, HEK293 TRPC4beta/mu-opioid, confirmation (AID 2636;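 active means calcium signal cut by more than 3 SD below the full-agonist control yet still positive, in both repeats and the earlier primary screen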); conditions: at 10 µM; hits give high values
[6] = target: Short transient receptor potential channel 4 (Mus musculus) (UniProt Q9QUQ5); assay: blockers of DAMGO-evoked TRPC4 calcium flux – cell-based, second round, Fluo4, HEK293 TRPC4beta/mu-opioid, 1 µM, confirmation (AID 2637;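 active means calcium signal ratio cut to more than 3 SD under the fully stimulated control mean yet still positive, in both repeats and the primary screen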;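 on inhibition: percent of integrated ratio relative to wells lacking test compound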); conditions: at 1 µM; hits give high values
[7] = target: Short transient receptor potential channel 4 (Mus musculus) (UniProt Q9QUQ5); assay: calcium entry via TRPC4 opening agents – cell-based, HEK293 TRPC4/mu-opioid, Fluo-4 calcium, dose response (AID 434937;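 active means primary screen activator hit with a dose response curve and TRPC4 channel activation at any tested dose; inactive means no activation, no dose response, or not a primary hit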)
[8] = target: Short transient receptor potential channel 4 (Mus musculus) (UniProt Q9QUQ5); assay: potentiation of DAMGO-evoked TRPC4 calcium signal – cell-based, HEK293 TRPC4/mu-opioid, Fluo-4 calcium, EC20 DAMGO, dose response (AID 434941;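 active means earlier screen potentiator hit that boosts the TRPC4 ion channel at some dose, with a dose response; inactive means no potentiation, no dose response, or not a prior hit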;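 further: calcium entry triggered by an EC20 dose of DAMGO at the co-expressed mu-opioid receptor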)
[9] = target: Short transient receptor potential channel 4 (Mus musculus) (UniProt Q9QUQ5); assay: block of DAMGO-driven TRPC4 calcium entry – cell-based, HEK293 TRPC4/mu-opioid, Fluo-4 calcium, dose response (AID 434942;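 active means primary screen inhibitor hit that blocks the TRPC4 channel at some tested dose, yielding a dose curve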)
[10] = target: Short transient receptor potential channel 6 (Mus musculus) (UniProt Q61143); assay: TRPC6 blockade by TRPC4 inhibitor hits – cell-based, HEK293, membrane potential dye, duplicate, selectivity assay for TRPC4 inhibitor project, confirmation (AID 434948;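 active means active in primary screen and both duplicates, each dropping signal beyond three positive-control SD with fluorescence still positive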); conditions: HEK293 TRPC6, membrane potential dye fluorescence, at 10 µM, stimulated with maximal-effect acetylcholine; hits give high values
[11] = target: Short transient receptor potential channel 6 (Mus musculus) (UniProt Q61143); assay: TRPC6 opening by TRPC4 activator hits – cell-based, HEK293, membrane potential dye, duplicate, selectivity assay for TRPC4 activator project, confirmation (AID 434950;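 active means membrane potential signal rise above negative control mean plus 3 SD in both duplicates, also active in the earlier TRPC4 screen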); conditions: HEK293 TRPC6, membrane potential fluorescence, at 10 µM; activation: hits give high values; outcome: activation
[12] = target: Short transient receptor potential channel 6 (Mus musculus) (UniProt Q61143); assay: positive modulators of mouse TRPC6 channel – HEK293 cells, membrane potential dye, duplicate, selectivity assay for TRPC4 potentiator project, confirmation (AID 434952); conditions: HEK293 TRPC6, membrane potential dye fluorescence, at 10 µM, maximal acetylcholine added after compound; hits give high values
[13] = target: Short transient receptor potential channel 4 (Mus musculus) (UniProt Q9QUQ5); assay: calcium flux activators in TRPC4/5HT1a cells, counter-screen for TRPC4 activator project, cell-based, second counter screen, HEK293 TRPC4/5HT1a, Fluo-4 (AID 434977;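 active means calcium signal rise above buffer-control mean plus 5 SD in both duplicates, and also a hit in the primary screen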;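 on activation: plate controls were assay buffer for no effect and maximal serotonin response for full effect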); conditions: Fluo-4 calcium flux, at 10 µM; hits give high values
[14] = serotonin-gated TRPC4 signal block – cell-based, second counter screen, HEK293 TRPC4/5HT1a, Fluo-4, counter-screen for TRPC4 inhibitor project, confirmation (AID 434978;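 active means primary screen active whose calcium signal fell more than 3 SD beyond the full-serotonin control mean in both duplicate plates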;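 further: serotonin given first at submaximal then at maximal dose after compound preincubation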); conditions: Fluo-4 calcium flux, at 10 µM, serotonin added to trigger calcium flux; hits give high values
[15] = test system: TRPC4 (mouse), co-expressed with 5HT1a in HEK293; assay: enhancement of serotonin-evoked TRPC4 response – cell-based, second counter screen, HEK293 TRPC4/5HT1a, Fluo-4, counter-screen for TRPC4 potentiator project, confirmation (AID 434979;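 active means signal rise over 3 SD above mean of control wells given weak agonist, in both repeats and first screen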); conditions: Fluo-4 calcium flux, at 10 µM, serotonin added at its EC20 dose; hits give high values
[16] = nonspecific calcium rise without TRPC4 – cell-based, HEK293 mu-opioid receptor line, counter-screen for TRPC4 activator project, confirmation (AID 449723;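 active means hit in primary screen, with calcium signal over 5 SD above buffer well mean in both duplicates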;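 further: counter screen cells carry the mu-opioid receptor alone and lack TRPC4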); conditions: HEK293 mu-opioid cells, Fluo-4 calcium fluorescence, at 10 µM; hits give high values
[17] = nonspecific potentiation of DAMGO calcium response – cell-based, HEK293 mu-opioid receptor line, counter-screen for TRPC4 allosteric potentiator project, confirmation (AID 449724;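 active means calcium signal rise more than 3 SD above the low-dose agonist control mean, in both duplicate plates and the primary screen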); conditions: HEK293 mu-opioid receptor cells, Fluo-4 calcium flux, at 10 µM, compound added before EC20 DAMGO stimulus; hits give high values

Short transient receptor potential channel 4 (Mus musculus), sequence (Q9QUQ5 whole entry, looked up): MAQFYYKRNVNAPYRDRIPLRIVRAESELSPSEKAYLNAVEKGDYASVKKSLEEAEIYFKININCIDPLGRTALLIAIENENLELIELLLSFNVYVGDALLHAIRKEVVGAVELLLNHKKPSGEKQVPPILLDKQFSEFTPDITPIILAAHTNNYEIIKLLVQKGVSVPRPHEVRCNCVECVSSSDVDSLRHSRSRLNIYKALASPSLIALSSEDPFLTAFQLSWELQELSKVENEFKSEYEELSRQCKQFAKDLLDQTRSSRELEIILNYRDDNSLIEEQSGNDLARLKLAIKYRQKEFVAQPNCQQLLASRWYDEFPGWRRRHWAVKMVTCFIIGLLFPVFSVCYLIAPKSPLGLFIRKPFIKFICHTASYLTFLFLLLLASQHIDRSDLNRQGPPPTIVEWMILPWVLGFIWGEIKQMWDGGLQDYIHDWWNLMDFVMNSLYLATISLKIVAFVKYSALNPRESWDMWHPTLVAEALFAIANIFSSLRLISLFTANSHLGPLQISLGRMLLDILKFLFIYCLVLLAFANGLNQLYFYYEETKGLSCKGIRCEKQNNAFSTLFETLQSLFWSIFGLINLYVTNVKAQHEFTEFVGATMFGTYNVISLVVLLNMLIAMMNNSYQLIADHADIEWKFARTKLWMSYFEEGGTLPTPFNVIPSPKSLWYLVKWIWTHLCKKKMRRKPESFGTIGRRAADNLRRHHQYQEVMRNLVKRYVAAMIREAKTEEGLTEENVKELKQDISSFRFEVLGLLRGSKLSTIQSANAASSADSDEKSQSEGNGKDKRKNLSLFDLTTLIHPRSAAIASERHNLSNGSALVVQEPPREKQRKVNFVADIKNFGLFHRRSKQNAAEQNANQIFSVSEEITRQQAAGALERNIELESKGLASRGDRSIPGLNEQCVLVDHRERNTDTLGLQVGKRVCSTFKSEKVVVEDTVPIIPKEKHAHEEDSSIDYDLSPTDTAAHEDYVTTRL
Short transient receptor potential channel 6 (Mus musculus), sequence (Q61143 whole entry, looked up): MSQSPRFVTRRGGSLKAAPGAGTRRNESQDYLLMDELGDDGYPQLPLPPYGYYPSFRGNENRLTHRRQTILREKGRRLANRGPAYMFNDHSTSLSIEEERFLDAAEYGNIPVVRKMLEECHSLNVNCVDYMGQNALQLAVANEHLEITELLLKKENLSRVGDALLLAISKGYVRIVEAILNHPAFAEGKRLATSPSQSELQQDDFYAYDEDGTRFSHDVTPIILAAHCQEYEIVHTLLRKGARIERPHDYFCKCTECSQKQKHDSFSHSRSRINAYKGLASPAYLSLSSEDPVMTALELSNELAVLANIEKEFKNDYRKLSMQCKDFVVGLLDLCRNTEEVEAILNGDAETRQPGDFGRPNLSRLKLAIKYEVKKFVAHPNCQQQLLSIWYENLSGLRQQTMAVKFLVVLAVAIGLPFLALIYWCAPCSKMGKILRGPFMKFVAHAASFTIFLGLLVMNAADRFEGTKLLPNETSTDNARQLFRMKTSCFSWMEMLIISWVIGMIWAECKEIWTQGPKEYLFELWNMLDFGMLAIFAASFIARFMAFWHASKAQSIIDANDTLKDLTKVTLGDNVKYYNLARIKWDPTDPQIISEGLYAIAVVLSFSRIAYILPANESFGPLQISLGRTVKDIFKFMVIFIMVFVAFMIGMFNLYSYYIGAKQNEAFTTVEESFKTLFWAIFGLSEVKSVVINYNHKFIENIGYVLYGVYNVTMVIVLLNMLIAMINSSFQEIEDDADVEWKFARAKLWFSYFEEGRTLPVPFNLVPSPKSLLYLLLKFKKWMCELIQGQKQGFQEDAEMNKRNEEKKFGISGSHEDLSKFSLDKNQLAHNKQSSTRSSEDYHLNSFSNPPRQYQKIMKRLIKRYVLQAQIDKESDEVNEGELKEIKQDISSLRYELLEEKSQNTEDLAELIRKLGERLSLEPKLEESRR

C=CCNC(=S)N/N=C/c1ccc(C(C)(C)C)cc1
active: inhibition [5] 79% | inhibition [6] 41%
inactive: outcome [1] | outcome [2] | outcome [3] | outcome [4] | outcome [7] | outcome [8] | outcome [9] | outcome [10] | outcome [11] | outcome [12] | outcome [13] | outcome [14] | outcome [15] | outcome [16] | outcome [17]

CC(CCc1ccc(O)cc1)N(C)CCc1ccccc1 (centres undefined)
inactive: outcome [1] | outcome [2] | outcome [3] | outcome [4] | outcome [5] | outcome [6] | outcome [7] | outcome [8] | outcome [9] | outcome [10] | outcome [11] | outcome [12] | outcome [13] | outcome [14] | outcome [15] | outcome [16] | outcome [17]

CCCN(CCC)CCCNC(=O)c1cc2c(=O)n(C)c3ccccc3c2n1C
active: potentiation [3] 23% | activation [13] 6.09% | potentiation [15] 23.1%
inactive: outcome [1] | outcome [2] | outcome [4] | outcome [5] | outcome [6] | outcome [7] | outcome [8] | outcome [9] | outcome [10] | outcome [11] | outcome [12] | outcome [14] | outcome [16] | outcome [17]

Cn1c(=O)c2c(nc(CN3CCc4ccccc4C3)n2Cc2ccccc2)n(C)c1=O
active: potentiation [3] 40% | potentiation [15] 97.6%
inactive: outcome [1] | outcome [2] | outcome [4] | outcome [5] | outcome [6] | outcome [7] | outcome [8] | outcome [9] | outcome [10] | outcome [11] | outcome [12] | outcome [13] | outcome [14] | outcome [16] | outcome [17]

CCN1C2=NCCCN2c2cc(C)c(C)cc21
inactive: outcome [1] | outcome [2] | outcome [3] | outcome [4] | outcome [5] | outcome [6] | outcome [7] | outcome [8] | outcome [9] | outcome [10] | outcome [11] | outcome [12] | outcome [13] | outcome [14] | outcome [15] | outcome [16] | outcome [17]

c1ccc(Nc2nc(N3CCCCC3)nc(N3CCNCC3)n2)cc1
inactive: outcome [1] | outcome [2] | outcome [3] | outcome [4] | outcome [5] | outcome [6] | outcome [7] | outcome [8] | outcome [9] | outcome [10] | outcome [11] | outcome [12] | outcome [13] | outcome [14] | outcome [16] | outcome [17]
active: potentiation [15] 44.6%

CCOC(=O)c1cn(Cc2ccccc2)c(C(=O)OC(C)(C)C)c1O
inactive: outcome [1] | outcome [2] | outcome [3] | outcome [4] | outcome [5] | outcome [6] | outcome [7] | outcome [8] | outcome [9] | outcome [10] | outcome [11] | outcome [12] | outcome [14] | outcome [15] | outcome [17]
active: activation [13] 54.1% | activation [16] 21.1%
